Screening results from PubChem BioAssay.
Most compounds without a hit are left out; they make up all but 6% or so of the library.
Chronic BCR inh = qHTS Assay to Find Inhibitors of Chronic Active B-Cell Receptor Signaling. ABC-DLBCL IkBa-CBG/CBR reporter, luminescence ratio, 4 h. Potency, µM (highest dose often 46.1 µM), for inactives: top-dose activity change, negative = inhibition, usual class: inhibitors. 340,000 compounds, 0.05% hits; active = well fitted inhibition curve with a large enough effect in the signal ratio, with a control signal flat, not every such curve was filed as active; inconclusive = small, poorly fitted or top-dose-only effect, or effect the other way, or a change in a side signal; the % refers to the signal ratio;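 note: potency is the fitted concentration of half-maximal effect; plate controls were basal doxycycline-induced cells for no effect and cells given 10 µM MG132 for full effect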
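Doxycycline induced both beetle luciferases in TMD8 lymphoma cells; IKK-driven degradation limits the IkappaBalpha-fused green signal, while red luminescence normalises for cell number and nonspecific effects. Compounds tested up to 46 uM, 4 hrs.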
DRD3 antagonist = qHTS of D3 Dopamine Receptor Antagonist: qHTS; D(3) dopamine receptor (Homo sapiens), P35462; D3R cells, DiscoveRx beta-arrestin luminescence, antagonist mode; hits give low values; max response, negative = inhibition, %; 360,000 compounds, 2.5% hits; AID 652054, 2013; in the data active = max response below about -50%; inconclusive = no clear call, values can overlap the other calls; note: % is set by controls: 0 for no effect and ±100 for the full control effect
Target sequence (P35462 whole entry, looked up): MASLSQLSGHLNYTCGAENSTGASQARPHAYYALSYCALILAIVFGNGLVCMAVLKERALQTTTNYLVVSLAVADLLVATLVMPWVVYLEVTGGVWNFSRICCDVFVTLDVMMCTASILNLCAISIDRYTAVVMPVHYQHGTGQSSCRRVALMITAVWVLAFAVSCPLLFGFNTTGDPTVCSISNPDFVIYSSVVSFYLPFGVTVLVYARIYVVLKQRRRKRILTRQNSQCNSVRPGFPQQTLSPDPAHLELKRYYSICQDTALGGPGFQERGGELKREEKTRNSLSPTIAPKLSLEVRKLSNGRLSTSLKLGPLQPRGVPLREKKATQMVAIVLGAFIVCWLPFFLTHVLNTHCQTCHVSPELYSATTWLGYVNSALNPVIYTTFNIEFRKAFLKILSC
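Cells expressing the human receptor were seeded at 1500 cells/well, incubated overnight at 37 degrees C in 5% CO2, then exposed to library compounds with dopamine controls for 90 minutes at 37 degrees C before luminescent detection.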
D1 ag = Allosteric Agonists of the Human D1 Dopamine Receptor: qHTS; activation, % at 2 µM; 360,000 compounds, 1% hits; D(1A) dopamine receptor (Homo sapiens), P21728; HEK293 T-REx D1 cells, calcium flux, agonist mode; in the data active = activation above about 30%; note: 0% is about no effect
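Agonism was scored from calcium flux recorded over 180 s (1 read/s) after pintool compound addition, following a 10-cycle baseline. Cells were inducible force-coupled HEK293 TREx D1, plated overnight at 30 C and loaded with no-wash calcium dye.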
D1 antag = Antagonist of Human D 1 Dopamine Receptor: qHTS; D(1A) dopamine receptor (Homo sapiens), P21728; HEK293 TREx D1 cells, calcium flux, dopamine EC80; hits give low values; activity change, negative = inhibition, % at 10 µM; 360,000 compounds, 3.2% hits; AID 504652, 2011; in the data active = activity change below about -30%; note: % is set by controls: 0 for no effect and ±100 for the full control effect
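Kinetic fluorescence of a calcium dye serves as the read-out. D1-expressing Hek293 Trex cells, induced overnight at 30 C, are exposed to compound for 180 s before an EC80 dopamine addition, then read 180 s further.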
D1 PAM = Potentiators of Human D1 Dopamine Receptor: qHTS. D(1A) dopamine receptor (Homo sapiens), P21728. HEK293 TREx D1 cells, calcium flux, dopamine EC20 potentiation. potentiation, % at 10 µM. 360,000 compounds, 0.036% hits. AID 504651, 2011; in the data active = potentiation above about 30%; note: 0% is about no effect
DRD3 agonist = qHTS of D3 Dopamine Receptor Agonist: qHTS; D3R DiscoveRx beta-arrestin cells, luminescence, 90 min; 410,000 compounds, 0.58% hits; max activation, %; AID 652048, 2013; D(3) dopamine receptor (Homo sapiens), P35462; in the data active = max activation above about 30%; note: 0% is about no effect
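Agonist-mode cell screen: cells plated at 1500/well and incubated overnight at 37 °C, then exposed to library compounds for 90 min at 37 °C. Detection reagent was added for 30–60 min at room temperature, and luminescence was read.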
* marks the source's active call; other numbers are inactive results; ? = inconclusive; . = no result given.

SMILES | Chronic BCR inh | DRD3 antagonist | D1 ag | D1 antag | D1 PAM | DRD3 agonist
O=C(NCc1ccc2c(c1)OCO2)c1cc([N+](=O)[O-])ccc1N1CCCCC1 | 23µM* | -2 | 2 | -25 | 2 | -13
CSc1nnc(NC(=O)c2nc(S(=O)(=O)Cc3ccccc3F)ncc2Cl)s1 | ? | 0 | 1 | 3 | 8 | -25
[N-]=[N+]=NC(c1ccccc1)C(NC(=O)c1cc(C(F)(F)F)cc(C(F)(F)F)c1)c1ccccc1 (stereo not given) | . | 158 | . | . | . | 27
C=CCN1C2CCCC1CC(NC(=O)Nc1cccc(C(C)=O)c1)C2 (stereo not given) | -7% | -27 | 3 | -15 | -3 | 0
COc1ccc(Br)cc1/C=C/C(=O)Nc1ccc2ccccc2c1 | 11% | -1 | -1 | 0 | -4 | -10
CCC(=O)Nc1ccc2c(c1)nc(CCN1CCCCC1)n2C | -4% | -5 | 1 | 3 | -3 | -9
CCc1nc2c(OCc3ccc(F)cc3)cccn2c1N(C)C(=O)COc1ccccc1 | . | 7 | . | . | . | -1
CCCCC(=O)Nc1cccc(C(C)O)c1 (stereo not given) | 4% | . | 2 | -4 | -8 | .
Cc1c(C(=O)N2CCCCC2)c(S(=O)(=O)N2CCN(c3ccc(Cl)cc3)CC2)c(C)n1C | -8% | 2 | 7 | -32* | -10 | -14
COc1ccc(CCn2c(=O)c3cccnc3n(Cc3ccc([N+](=O)[O-])cc3)c2=O)cc1OC | -1% | 18 | 4 | -46* | -12 | 7
CCCOc1ccc(-c2nnn(CC(=O)c3ccc4c(c3)OCCO4)n2)cc1 | 1% | 15 | 2 | 11 | -3 | 29
COc1ccc2c(n1)Sc1nc3ccccc3nc1N2 | 26% | -24 | 262* | -24 | 2 | -5
COc1ccc(-n2c(SCC(=O)N3CCCc4ccccc43)nc3c([nH]c4ccccc43)c2=O)cc1 | . | . | 0 | -9 | -3 | -7
O=C(Nc1ccc(F)c(Cl)c1)c1cc(C2CCCCN2C(=O)c2ccccc2)on1 (stereo not given) | . | ? | . | . | . | -7
CN(C)c1ccc(C(CNC(=O)Cc2ccc(Cl)cc2)N2CCOCC2)cc1 (stereo not given) | . | . | 0 | -5 | 1 | 5
CC1=C(C(=O)N2CCOCC2)C(c2ccc(Br)cc2)NC(=S)N1c1ccccc1 (stereo not given) | -9% | -11 | 1 | -42* | -5 | 8
COc1ccc(OC(=O)c2cccnc2)cc1 | 18% | -15 | 0 | 6 | -2 | 9
O=C(Nc1cccc(F)c1)c1c(F)c(F)c(F)c(F)c1F | ? | 7 | 18 | -36* | -5 | 3
O=C(Oc1cccc2cccnc12)c1ccc(Br)o1 | -1% | -21 | 1 | -11 | -4 | 8
CCCCCC(C)n1[nH]c(=O)cc1N (stereo not given) | 0% | -109* | 0 | 12 | 3 | 4
CCCCc1nn2c(=O)cc(COC(=O)c3ccccc3C)nc2s1 | . | . | 4 | 1 | -4 | -13
Cc1ccc(NS(=O)(=O)c2cc(-c3cc(C)no3)ccc2C(C)C)nc1 | -13% | -7 | 0 | -2 | -2 | -5
CCc1ccc2c(c1)c(=O)c(S(=O)(=O)c1ccccc1)cn2CC(=O)Nc1ccc(OC)cc1 | . | . | 4 | 17 | -2 | -9
CCc1nc2c(OCc3ccc(C(F)(F)F)cc3)cccn2c1N(C)C(=O)c1ccc(OC)cc1 | . | ? | . | . | . | -12
COc1ccccc1CC(=O)N(Cc1ccccc1)c1cccc(C)c1 | -3% | -16 | 1 | -31* | 3 | -4
SMILES | Chronic BCR inh | DRD3 antagonist | D1 ag | D1 antag | D1 PAM | DRD3 agonist
O=C(O)c1ccc(-c2ccc(/C=N/Nc3ccc([N+](=O)[O-])cc3)o2)cc1 | 7% | ? | 151* | 5 | 0 | -6
O=C(Cc1csc(NC(=O)Nc2cccc(Cl)c2)n1)NCc1cccnc1 | 7% | -2 | 2 | -2 | -8 | -2
CCCCC[C@H](O)/C=C/[C@H]1CCC(=O)[C@@H]1CCCCCCC(=O)N1CCCCC1CO (stereo not given in full) | ? | 83 | 12 | -3 | -9 | 30*
Cc1ccc(-n2c(=O)[nH]c3cc(C(=O)NC4CCN(Cc5ccccc5)CC4)ccc3c2=O)cc1 | 3% | -93* | 2 | 2 | -12 | -7
Brc1ccc(CNCCCSc2ncccn2)cc1 | -1% | -77* | 10 | 1 | -4 | -18
O=C(NCCO)c1ccc(Cl)c(Cl)c1 | 2% | 1 | -2 | 1 | 7 | -2
CC(C)Cn1cc(C(=O)NCCCN2CCCC2=O)c2c3ccccc3n(C)c2c1=O | ? | 7 | -1 | -30* | 2 | -15
CN(C)C(CNC(=O)c1cc(S(=O)(=O)N(C)c2ccccc2)ccc1Cl)c1cccs1 (stereo not given) | ? | 11 | 12 | -44* | -8 | -9
C[C@@H]1CN([C@H](C)CO)C(=O)CCCn2nncc2CO[C@H]1CN(C)C(=O)c1ccc2ccn(C)c2c1 | . | 18 | . | . | . | 4
CCc1ccc(OCC(=O)N(Cc2ccc(C)o2)C2CCS(=O)(=O)C2)cc1 (stereo not given) | . | . | 17 | -1 | -2 | -11
COc1ccc(S(=O)(=O)N(C)CC(=O)Nc2ccccc2OC)cc1C | -1% | 0 | -1 | -15 | -11 | -1
c1ccc(CNc2ncnc3c2cnn3Cc2ccccc2)cc1 | ? | 7 | 52* | -15 | -9 | -4
C[C@H](c1ccccc1)N1C[C@H](COCc2ccccc2)Oc2cc(N3CC[C@H](N(C)C)C3)ccc2S1(=O)=O | . | 3 | . | . | . | -2
COc1ccc(NC(=O)CN(C)C(=O)c2ccc(=O)[nH]c2)cc1 | -2% | 12 | 3 | -5 | -6 | -3
CCc1ccc(-c2nc(CN3CCC(C(=O)N4CCN(c5ccccn5)CC4)CC3)c(C)o2)cc1 | 7% | -22 | 168* | -55* | -6 | -4
CCOC(=O)N1CCN(C(=O)CN(c2cc(C)ccc2OC)S(=O)(=O)c2ccc(C)cc2)CC1 | . | . | 3 | -38* | -2 | -6
CN1CCc2c(sc(NC(=O)CSc3ccccc3)c2-c2nc3ccccc3s2)C1 | -1% | . | 400* | -54* | -2 | -24
COC(=O)c1sccc1NC(=O)Nc1cccc(C)c1 | ? | 9 | 1 | -12 | -3 | 2
CCCCOC(=O)c1ccc(NC2=NS(=O)(=O)c3ccccc32)cc1 | . | . | 1 | -43* | -3 | -1
C[C@@H]1CN([C@@H](C)CO)C(=O)c2cc(Br)cnc2O[C@@H]1CN(C)Cc1ccc(Oc2ccccc2)cc1 | . | -10 | . | . | . | -7
